Reference: PubChem BioAssay (EPA / NIEHS)
Results filed as inconclusive are left out. Active and inactive are the calls of the source. How the source made its calls, unless noted: active means hit-call score of the fitted dose curve at least 0.9, where 1 is the maximum; inconclusive means response in the unintended direction; inactive means score below 0.9.

Assays:
[1] = ATG_TAL_CIS: Attagene CIS-FACTORIAL HepG2 Assay for human TAL Basal Promoter (AID 2282966; active means hit-call score of the fitted dose curve at least 0.9, where 1 is the maximum; inactive means score below 0.9;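 further: background control endpoint measuring basal TAL promoter reporter mRNA not a specific factor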); details: HepG2 Attagene cis-factorial TAL promoter reporter; actives raise or lower the signal
Summary of the method: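 After 24 hours of chemical exposure, transfected HepG2 cells yielded RNA that was converted to 6-FAM-labelled, HpaI-digested reporter fragments for capillary electrophoresis. Values derive from bidirectional fitting against DMSO controls.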

[2] = ATG_TGFb_CIS: Attagene CIS-FACTORIAL HepG2 Assay for human Transforming Growth Factor (TGF) (AID 2282967; active means hit-call score of the fitted dose curve at least 0.9, where 1 is the maximum; inactive means score below 0.9); details: HepG2 Attagene CIS TGFb reporter, mRNA transcription; actives raise or lower the signal
Summary of the method: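 Multiplexed cis-reporter HepG2 system, 24 h treatment; mRNA induction read by fluorescence after RT-PCR and CE; DMSO negative control, bidirectional curve fitting.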

[3] = molecular target: Nuclear receptor subfamily 1 group I member 3 (Homo sapiens) (UniProt Q14994); assay: ATG_CAR_TRANS: Attagene TRANS-FACTORIAL HepG2 Assay for human Constitutive Androstane Receptor (CAR) (AID 2282969); details: HepG2 Attagene TRANS-FACTORIAL CAR reporter;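 further: activators raise reporter mRNA above DMSO so AC50 marks induction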
Sequence of Nuclear receptor subfamily 1 group I member 3 (Homo sapiens) (Q14994 whole entry, looked up, the tested form may be a part): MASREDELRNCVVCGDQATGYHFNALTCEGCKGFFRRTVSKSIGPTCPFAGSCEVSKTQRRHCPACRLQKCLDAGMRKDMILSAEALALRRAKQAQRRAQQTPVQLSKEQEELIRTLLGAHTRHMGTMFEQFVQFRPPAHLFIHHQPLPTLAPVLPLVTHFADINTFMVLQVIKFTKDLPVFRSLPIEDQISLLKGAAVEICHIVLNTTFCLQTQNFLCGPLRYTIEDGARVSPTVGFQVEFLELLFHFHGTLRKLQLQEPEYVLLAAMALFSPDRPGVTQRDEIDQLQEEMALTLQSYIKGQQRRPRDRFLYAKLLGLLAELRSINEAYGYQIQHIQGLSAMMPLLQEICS
Summary of the method: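 Transiently transfected HepG2, multiplex TRANS reporters (CAR-Gal4 chimera driving GAL4-UAS reporter). 24 h dosing. Readout: reporter transcript by RT-PCR + capillary electrophoresis, fluorescence intensity; positive direction vs DMSO.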

[4] = molecular target: Estrogen receptor (Homo sapiens) (UniProt P03372); assay: ATG_ERa_TRANS: Attagene TRANS-FACTORIAL HepG2 Assay for human Estrogen Receptor alpha (ERa) (AID 2282970); details: HepG2 Attagene TRANS ERa GAL4 reporter, mRNA
Sequence of Estrogen receptor (Homo sapiens) (P03372 whole entry, looked up, the tested form may be a part): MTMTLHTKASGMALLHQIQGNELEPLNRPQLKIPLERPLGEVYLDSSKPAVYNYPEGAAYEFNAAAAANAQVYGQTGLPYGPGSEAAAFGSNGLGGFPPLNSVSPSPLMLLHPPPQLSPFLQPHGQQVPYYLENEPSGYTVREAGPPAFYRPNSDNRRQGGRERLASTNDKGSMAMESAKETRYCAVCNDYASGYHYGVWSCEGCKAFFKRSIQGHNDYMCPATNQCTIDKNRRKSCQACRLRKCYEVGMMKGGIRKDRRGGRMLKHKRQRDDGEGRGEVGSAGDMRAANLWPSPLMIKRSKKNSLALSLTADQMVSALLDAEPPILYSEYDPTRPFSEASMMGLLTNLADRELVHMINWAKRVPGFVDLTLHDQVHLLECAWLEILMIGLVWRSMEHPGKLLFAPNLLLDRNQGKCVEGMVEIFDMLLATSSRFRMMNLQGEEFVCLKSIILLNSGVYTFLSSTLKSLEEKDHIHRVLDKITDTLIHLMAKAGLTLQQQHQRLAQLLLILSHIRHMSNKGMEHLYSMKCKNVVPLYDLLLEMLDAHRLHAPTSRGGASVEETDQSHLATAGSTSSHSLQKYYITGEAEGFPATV
Summary of the method: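 Liver-derived HepG2 cells expressing chimeric nuclear receptor-Gal4 proteins from transient transfection were exposed for 24 hours. Gain of reporter mRNA signal versus DMSO, read by capillary electrophoresis of FAM-labelled PCR products, was recorded.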

[5] = molecular target: X-box-binding protein 1 (Homo sapiens) (UniProt P17861); assay: ATG_Xbp1_CIS: Attagene CIS-FACTORIAL HepG2 Assay for human X-box Binding Protein 1 (XBP1) (AID 2282972; active means hit-call score of the fitted dose curve at least 0.9, where 1 is the maximum; inactive means score below 0.9); details: HepG2 XBP1 cis-element reporter, Attagene multiplex; actives raise or lower the signal
Sequence of X-box-binding protein 1 (Homo sapiens) (P17861 whole entry, looked up): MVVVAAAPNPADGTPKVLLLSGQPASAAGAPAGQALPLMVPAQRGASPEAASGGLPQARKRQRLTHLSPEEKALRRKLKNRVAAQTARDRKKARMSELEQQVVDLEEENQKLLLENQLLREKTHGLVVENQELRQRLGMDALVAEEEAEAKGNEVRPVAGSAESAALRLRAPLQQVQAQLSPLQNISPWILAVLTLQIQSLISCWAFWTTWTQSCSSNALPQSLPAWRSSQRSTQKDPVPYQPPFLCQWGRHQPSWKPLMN
Summary of the method: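 Human hepatoma HepG2, cis-element reporter system, 24 h treatment; mRNA quantified by RT-PCR/CE fluorescence; fit relative to DMSO.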

[6] = ATG_M_19_TRANS: Attagene TRANS-FACTORIAL HepG2 Assay for M19 Transcription Factor (Internal Marker) (AID 2282974); details: HepG2 Attagene TRANS-FACTORIAL M19 internal marker reporter
Summary of the method: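 After transfection of HepG2 with GAL4-UAS-driven reporter constructs, cells are dosed for 24 h. Total RNA is reverse-transcribed, reporter sequences PCR-amplified and labelled, then HpaI-digested and sized by capillary electrophoresis.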

[7] = ATG_GAL4_TRANS: Attagene TRANS-FACTORIAL HepG2 Assay for GAL4 (Internal Marker) (AID 2282976); details: HepG2 Attagene TRANS GAL4 internal marker reporter
Summary of the method: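 First, HepG2 cells were transfected with reporter units under GAL4-UAS control. Next, they were treated with chemical for 24 h. Finally, RNA was reverse-transcribed, PCR-amplified, FAM-labelled and resolved by capillary electrophoresis, with induction scored against DMSO.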

[8] = molecular target: Oxysterols receptor LXR-alpha (Homo sapiens) (UniProt Q13133); assay: ATG_LXRa_TRANS: Attagene TRANS-FACTORIAL HepG2 Assay for human Liver X Receptor alpha (LXRa) (AID 2282980); details: HepG2 Attagene TRANS reporter, LXRa transactivation
Sequence of Oxysterols receptor LXR-alpha (Homo sapiens) (Q13133 whole entry, looked up, the tested form may be a part): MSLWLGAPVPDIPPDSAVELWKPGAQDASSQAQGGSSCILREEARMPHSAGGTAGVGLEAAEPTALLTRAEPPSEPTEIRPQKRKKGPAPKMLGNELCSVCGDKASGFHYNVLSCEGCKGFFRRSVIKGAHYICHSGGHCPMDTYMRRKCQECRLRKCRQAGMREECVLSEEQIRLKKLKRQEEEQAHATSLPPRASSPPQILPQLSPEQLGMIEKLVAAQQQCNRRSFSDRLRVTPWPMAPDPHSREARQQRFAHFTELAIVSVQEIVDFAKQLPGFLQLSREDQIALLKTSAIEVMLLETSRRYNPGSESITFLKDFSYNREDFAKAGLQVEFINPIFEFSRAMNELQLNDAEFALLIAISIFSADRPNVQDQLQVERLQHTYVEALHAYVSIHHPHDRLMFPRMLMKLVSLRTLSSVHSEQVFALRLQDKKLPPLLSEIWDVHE
Summary of the method: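 Transfect HepG2 with GAL4-UAS multiplex reporter constructs (TRANS format, chimeric receptor-GAL4); treat 24 h; extract RNA, reverse-transcribe, PCR-amplify, FAM-label, HpaI-digest; resolve fragments by capillary electrophoresis. Upward response vs DMSO.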

[9] = molecular target: Oxysterols receptor LXR-beta (Homo sapiens) (UniProt P55055); assay: ATG_LXRb_TRANS: Attagene TRANS-FACTORIAL HepG2 Assay for human Liver X Receptor beta (LXRb) (AID 2282981); details: HepG2 Attagene TRANS GAL4-LXRb reporter, mRNA
Summary of the method: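 Multiplexed reporter assay, HepG2, 24 h dosing. Fluorescence of labelled RT-PCR products after capillary electrophoresis gives transcript level; positive fitting direction relative to DMSO.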

[10] = molecular target: Hepatocyte nuclear factor 4-alpha (Homo sapiens) (UniProt P41235); assay: ATG_HNF4a_TRANS: Attagene TRANS-FACTORIAL HepG2 Assay for human Hepatocyte Nuclear Factor 4 alpha (HNF4a) (AID 2282982); details: HepG2 HNF4a transactivation reporter, mRNA readout
Sequence of Hepatocyte nuclear factor 4-alpha (Homo sapiens) (P41235 whole entry, looked up, the tested form may be a part): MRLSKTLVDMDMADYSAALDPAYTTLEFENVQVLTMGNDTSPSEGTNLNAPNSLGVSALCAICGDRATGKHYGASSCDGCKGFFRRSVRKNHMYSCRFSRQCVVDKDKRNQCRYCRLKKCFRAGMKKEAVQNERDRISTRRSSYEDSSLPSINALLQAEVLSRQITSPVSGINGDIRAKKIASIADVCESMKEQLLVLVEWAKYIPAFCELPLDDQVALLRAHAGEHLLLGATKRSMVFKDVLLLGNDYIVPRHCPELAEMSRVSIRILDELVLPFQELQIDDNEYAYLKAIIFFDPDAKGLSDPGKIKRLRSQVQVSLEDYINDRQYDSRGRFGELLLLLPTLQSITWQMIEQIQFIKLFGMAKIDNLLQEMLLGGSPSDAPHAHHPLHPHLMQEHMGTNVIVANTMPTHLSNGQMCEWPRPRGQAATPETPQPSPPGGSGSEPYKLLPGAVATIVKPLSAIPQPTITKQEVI
Summary of the method: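 Endpoint reflects transcriptional activation of a GAL4-UAS reporter by an HNF4a-GAL4 chimera in transfected HepG2 cells, 24 h post-dosing. Fluorescence from RT-PCR products separated by capillary electrophoresis; DMSO baseline.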

[11] = ATG_M_32_TRANS: Attagene TRANS-FACTORIAL HepG2 Assay for M32 Transcription Factor (Internal Marker) (AID 2282984); details: HepG2 Attagene TRANS M32 internal marker reporter;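 further: transcript level of a background control reporter unit measured by RT-PCR and capillary electrophoresis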
Summary of the method: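 Internal-marker readout from a multiplexed transcription reporter panel. HepG2 cells were transfected with GAL4-UAS reporter units, treated 24 hours, and reporter transcript levels determined by fluorescence after RT-PCR and capillary separation.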

[12] = molecular target: Nuclear receptor subfamily 4 group A member 2 (Homo sapiens) (UniProt P43354); assay: ATG_NURR1_TRANS: Attagene TRANS-FACTORIAL HepG2 Assay for human Nuclear Receptor Related Protein 1 (NURR1) (AID 2282985); details: HepG2 Attagene TRANS reporter, mRNA readout
Sequence of Nuclear receptor subfamily 4 group A member 2 (Homo sapiens) (P43354 whole entry, looked up): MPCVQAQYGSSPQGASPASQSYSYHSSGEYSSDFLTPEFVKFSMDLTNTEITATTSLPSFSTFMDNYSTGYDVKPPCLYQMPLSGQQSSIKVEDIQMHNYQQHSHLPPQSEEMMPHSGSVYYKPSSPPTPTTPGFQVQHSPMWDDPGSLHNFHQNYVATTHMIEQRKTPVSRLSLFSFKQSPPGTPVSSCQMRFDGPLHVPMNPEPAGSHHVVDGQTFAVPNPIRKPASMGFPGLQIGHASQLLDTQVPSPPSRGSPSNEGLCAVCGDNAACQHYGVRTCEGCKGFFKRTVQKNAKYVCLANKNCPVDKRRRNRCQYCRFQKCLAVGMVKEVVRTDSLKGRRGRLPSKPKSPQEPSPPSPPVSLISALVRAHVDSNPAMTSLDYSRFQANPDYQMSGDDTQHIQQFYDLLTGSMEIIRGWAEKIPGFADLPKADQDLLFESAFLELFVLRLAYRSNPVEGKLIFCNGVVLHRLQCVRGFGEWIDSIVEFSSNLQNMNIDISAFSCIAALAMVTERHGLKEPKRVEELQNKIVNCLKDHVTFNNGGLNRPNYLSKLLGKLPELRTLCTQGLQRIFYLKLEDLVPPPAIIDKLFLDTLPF
Summary of the method: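 Endpoint: reporter mRNA increase relative to DMSO. HepG2 cells transfected with reporter units, treated 24 h; RNA processed by RT-PCR, labelling, HpaI digestion and capillary electrophoresis.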

[13] = molecular target: Transcriptional activator Myb (Homo sapiens) (UniProt P10242); assay: ATG_Myb_CIS: Attagene CIS-FACTORIAL HepG2 Assay for human Myeloblastosis (Myb) Proto-Oncogene Transcription Factor (AID 2282986; active means hit-call score of the fitted dose curve at least 0.9, where 1 is the maximum; inactive means score below 0.9); details: HepG2 Attagene CIS-FACTORIAL Myb reporter transcription; actives raise or lower the signal
Sequence of Transcriptional activator Myb (Homo sapiens) (P10242 whole entry, looked up): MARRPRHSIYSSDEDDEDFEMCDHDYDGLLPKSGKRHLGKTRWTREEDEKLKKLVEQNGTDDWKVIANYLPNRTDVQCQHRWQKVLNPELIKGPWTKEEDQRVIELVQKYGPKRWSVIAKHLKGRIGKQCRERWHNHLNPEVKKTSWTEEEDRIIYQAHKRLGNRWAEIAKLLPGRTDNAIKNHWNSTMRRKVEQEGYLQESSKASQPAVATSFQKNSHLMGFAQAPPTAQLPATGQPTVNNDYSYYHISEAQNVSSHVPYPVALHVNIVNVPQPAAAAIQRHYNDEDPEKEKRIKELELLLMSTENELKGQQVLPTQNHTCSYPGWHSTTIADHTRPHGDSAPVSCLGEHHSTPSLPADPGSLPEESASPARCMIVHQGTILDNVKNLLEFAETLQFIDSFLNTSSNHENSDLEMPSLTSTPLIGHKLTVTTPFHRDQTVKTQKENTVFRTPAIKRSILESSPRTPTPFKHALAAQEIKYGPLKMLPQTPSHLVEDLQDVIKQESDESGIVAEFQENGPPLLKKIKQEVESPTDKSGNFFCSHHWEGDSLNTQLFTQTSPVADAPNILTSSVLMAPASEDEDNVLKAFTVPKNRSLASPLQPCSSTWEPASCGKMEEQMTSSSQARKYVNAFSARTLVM
Summary of the method: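 Endogenous transcription factor activity at a Myb-responsive cis element is reported in human liver HepG2 cells after 24 h chemical treatment. Reporter mRNA is detected by RT-PCR and capillary electrophoresis fluorescence, with DMSO as baseline.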

[14] = molecular target: Nuclear respiratory factor 1 (Homo sapiens) (UniProt Q16656); assay: ATG_NRF1_CIS: Attagene CIS-FACTORIAL HepG2 Assay for human Nuclear Respiratory Factor 1 (NRF1) Orphan Gene (AID 2282987; active means hit-call score of the fitted dose curve at least 0.9, where 1 is the maximum; inactive means score below 0.9); details: HepG2 NRF1 cis-element reporter, Attagene multiplex; actives raise or lower the signal
Sequence of Nuclear respiratory factor 1 (Homo sapiens) (Q16656 whole entry, looked up): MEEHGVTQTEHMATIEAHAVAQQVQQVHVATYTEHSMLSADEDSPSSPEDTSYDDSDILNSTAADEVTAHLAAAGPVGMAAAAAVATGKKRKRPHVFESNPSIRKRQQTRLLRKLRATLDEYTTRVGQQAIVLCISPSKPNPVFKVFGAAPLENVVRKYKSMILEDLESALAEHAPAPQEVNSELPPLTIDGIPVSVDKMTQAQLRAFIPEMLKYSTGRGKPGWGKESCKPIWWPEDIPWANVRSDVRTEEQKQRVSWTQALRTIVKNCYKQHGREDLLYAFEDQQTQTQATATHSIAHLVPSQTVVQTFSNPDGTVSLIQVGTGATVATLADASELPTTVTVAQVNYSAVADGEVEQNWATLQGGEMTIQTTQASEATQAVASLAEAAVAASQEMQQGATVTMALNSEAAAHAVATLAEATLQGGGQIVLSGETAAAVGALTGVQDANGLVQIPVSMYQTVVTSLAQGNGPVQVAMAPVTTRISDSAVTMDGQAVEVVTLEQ
Summary of the method: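 Human hepatoma HepG2 cells carrying transfected promoter-regulated reporter units were incubated with test chemicals for 24 h. Reporter transcripts were measured by RT-PCR plus capillary electrophoresis, and endpoints derived by bidirectional fitting with DMSO as baseline.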

[15] = ATG_M_06_TRANS: Attagene TRANS-FACTORIAL HepG2 Assay for M06 Transcription Factor (Internal Marker) (AID 2282983); details: HepG2 Attagene TRANS M06 internal marker reporter
Summary of the method: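 Background control endpoint: reporter mRNA from transiently transfected HepG2 after 24 h dosing, detected by RT-PCR with capillary electrophoresis fluorescence. Analysed for gain versus DMSO.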

[16] = molecular target: Glucocorticoid receptor (Homo sapiens) (UniProt P04150); assay: ATG_GR_TRANS: Attagene TRANS-FACTORIAL HepG2 Assay for human Glucocorticoid Receptor (GR) (AID 2282978); details: HepG2 Attagene TRANS GR reporter, mRNA transcription;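 further: activators score as hits since higher reporter transcript over DMSO is fitted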
Sequence of Glucocorticoid receptor (Homo sapiens) (P04150 whole entry, looked up): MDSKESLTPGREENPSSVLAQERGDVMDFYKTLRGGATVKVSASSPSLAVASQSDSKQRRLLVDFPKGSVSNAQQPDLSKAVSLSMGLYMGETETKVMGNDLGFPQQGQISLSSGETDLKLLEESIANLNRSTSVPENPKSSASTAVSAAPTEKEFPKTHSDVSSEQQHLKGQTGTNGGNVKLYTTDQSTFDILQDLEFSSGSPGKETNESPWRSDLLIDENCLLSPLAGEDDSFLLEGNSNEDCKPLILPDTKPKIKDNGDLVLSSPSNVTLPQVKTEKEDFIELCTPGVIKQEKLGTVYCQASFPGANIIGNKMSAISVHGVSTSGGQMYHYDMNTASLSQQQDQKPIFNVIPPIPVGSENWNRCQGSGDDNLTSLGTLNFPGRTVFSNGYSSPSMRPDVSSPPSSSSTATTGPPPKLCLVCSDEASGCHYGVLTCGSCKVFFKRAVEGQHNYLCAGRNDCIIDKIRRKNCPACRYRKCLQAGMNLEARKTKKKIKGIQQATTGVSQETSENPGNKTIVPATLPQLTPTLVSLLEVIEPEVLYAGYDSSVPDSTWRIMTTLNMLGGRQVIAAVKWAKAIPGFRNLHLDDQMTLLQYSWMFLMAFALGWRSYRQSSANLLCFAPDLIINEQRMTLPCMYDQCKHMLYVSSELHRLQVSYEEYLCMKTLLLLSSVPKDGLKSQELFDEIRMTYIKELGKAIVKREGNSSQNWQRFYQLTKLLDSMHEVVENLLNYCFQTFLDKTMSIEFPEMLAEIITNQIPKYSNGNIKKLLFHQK
Summary of the method: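 Multiplexed TRANS reporter system, HepG2; 24 h exposure; RNA → oligo(dT) RT → reporter-specific PCR → 6-FAM primer extension → HpaI cut → CE fluorescence. Gain-of-signal vs DMSO.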

[17] = molecular target: Bile acid receptor (Homo sapiens) (UniProt Q96RI1); assay: ATG_FXR_TRANS: Attagene TRANS-FACTORIAL HepG2 Assay for Farnesoid X Receptor (FXR) (AID 2282979); details: HepG2 Attagene TRANS FXR-GAL4 reporter transcription;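 further: hits raise reporter mRNA above DMSO so AC50 marks FXR activation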
Summary of the method: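 Transient transfection of HepG2 with multiplexed GAL4-UAS reporter units; exogenous FXR-GAL4 chimera. Dose 24 h → TriZol RNA → oligo(dT) RT → PCR, 6-FAM primer extension, HpaI cut → CE. Gain vs DMSO.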

Measured: AC50

CC1=CC[C@H](C(C)C)C=C1
inactive: [1] | [2] | [3] | [4] | [5] | [6] | [7] | [8] | [9] | [10] | [11] | [12] | [13] | [14]

CCCCC/C=C\C/C=C\CCCCCCCC(=O)OC
active: [13] 162 µM | [14] 171 µM
inactive: [1] | [2] | [3] | [5] | [10] | [15] | [11] | [12]

CC(C)(C)C1CCCCC1=O (centres undefined)
inactive: [1] | [2] | [4] | [5] | [7] | [16] | [8] | [9] | [10] | [15] | [11] | [13] | [14]

NC(=O)OCC(COC(N)=O)c1ccccc1
inactive: [1] | [2] | [4] | [5] | [7] | [10] | [15] | [12] | [13] | [14]

Cc1cnc(NC(=O)C2=C(O)c3ccccc3S(=O)(=O)N2C)s1
inactive: [1] | [2] | [4] | [5] | [6] | [16] | [17] | [15] | [11] | [12] | [13] | [14]
